Drawing on PubChem BioAssay (NCATS), this text covers Potency for 36 molecules.

Several values for one entry are separate records, joined by “and”; a condition that tells them apart may be missing. Equal values may be shown once. Inconclusive results are not listed. Activity calls are given as the source filed them. Calls come from the whole dose curve; as a rule, active = well fitted inhibition curve with a large enough effect; inconclusive = small, poorly fitted or top-dose-only effect; inactive = flat fitted curve, though single readings scatter.
Potency is the fitted concentration of half-maximal effect.

For the experiment, the target named is Ubiquitin carboxyl-terminal hydrolase 2 (Homo sapiens) (UniProt O75604). The experiment in a line: qHTS for Inhibitors of Ubiquitin-specific Protease USP2a Using CHOP2 as the Reporter: K484 Substrate (AID 652173).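 Note: cleavage of internally quenched K48 di-ubiquitin substrate measured as rising fluorescence over time; nearly all actives have a fitted effect of over 70% in size.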 The conditions noted are these: USP2 cleavage of DiUb K48 IQF substrate, fluorescence; series mostly up to 57.5 µM. In outline: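 USP2 (dispensed at 5 nM) was pinned with compounds, then DiUb K48 internally quenched fluorescent substrate (dispensed at 100 nM) was added. The buffer was 20 mM Tris pH 8, 2 mM beta-mercaptoethanol and 0.05% CHAPS. Cleavage was read kinetically as rising fluorescence, Ex 525/Em 598.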
Chain of Ubiquitin carboxyl-terminal hydrolase 2 (Homo sapiens) (O75604 whole entry, looked up): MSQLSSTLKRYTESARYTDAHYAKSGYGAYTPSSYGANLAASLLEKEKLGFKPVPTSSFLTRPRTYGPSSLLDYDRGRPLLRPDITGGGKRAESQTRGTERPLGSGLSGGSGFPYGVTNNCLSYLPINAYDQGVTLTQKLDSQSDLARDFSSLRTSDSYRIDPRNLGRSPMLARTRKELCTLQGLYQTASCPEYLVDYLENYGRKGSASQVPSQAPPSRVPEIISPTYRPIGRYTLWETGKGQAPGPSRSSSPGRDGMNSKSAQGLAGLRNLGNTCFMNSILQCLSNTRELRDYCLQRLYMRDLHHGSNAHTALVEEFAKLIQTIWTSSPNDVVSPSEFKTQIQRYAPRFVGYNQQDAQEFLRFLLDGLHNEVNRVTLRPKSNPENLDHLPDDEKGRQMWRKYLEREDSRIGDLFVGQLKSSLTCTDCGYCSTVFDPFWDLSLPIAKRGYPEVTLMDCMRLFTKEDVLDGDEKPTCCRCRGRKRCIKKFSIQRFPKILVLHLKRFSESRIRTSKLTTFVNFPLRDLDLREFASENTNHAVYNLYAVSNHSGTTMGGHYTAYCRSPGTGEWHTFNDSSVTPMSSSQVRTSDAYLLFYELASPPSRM
On the technique in general: In qHTS, concentration-response curves come from the screen itself.
For the molecule `Cc1ccc(S(=O)(=O)Nc2cnccc2C(=O)Nc2nc3ccccc3s2)cc1`, the Potency is 3.43 µM (active).
Under `CCCc1ccc(-c2csc(NC(=O)c3ccncc3NS(=O)(=O)c3ccc(C)cc3)n2)cc1` stands 1.53 µM (active); under `O=C(Nc1ccc(C(=O)Nc2nccs2)cc1)c1ccc2ccccc2c1`, 3.85 µM (active); under `O=C(Nc1nc(-c2ccccc2)cs1)c1ccncc1NS(=O)(=O)c1ccccc1Cl`, 1.53 µM (active).
For `COc1ccc(S(=O)(=O)Nc2cnccc2C(=O)Nc2nc(-c3ccccc3)cs2)cc1` the value was 3.85 µM (active).
Under `O=C(Nc1ccc(S(=O)(=O)Nc2nccs2)cc1)c1ccc(-c2ccccc2)cc1` stands 24.3 µM (active).
Take `Cc1ccc(S(=O)(=O)Nc2cnccc2C(=O)Nc2nc(-c3ccc4c(c3)CCCC4)cs2)cc1`: the Potency was 2.17 µM (active).
In the case of `COc1ccc(C(=O)Nc2nc(-c3ccccc3)cs2)c(NS(=O)(=O)c2ccc(C)cc2)c1`, the Potency is 1.37 µM (active).
Take `Cc1ccc(-c2cc(C(=O)Nc3ccc([N+](=O)[O-])cc3)c3ccccc3n2)cc1C`: the Potency is 13.7 µM (active).
For `O=S(=O)(Nc1nccs1)c1ccc(Nc2nc(-c3ccc(F)cc3)cs2)cc1`, the Potency was 3.06 µM (active) and 9.68 µM (active).
Under `O=C(Nc1nc(-c2ccccc2)cs1)c1ccncc1NS(=O)(=O)c1ccc(C(F)(F)F)cc1` stands 3.06 µM (active); under `Cc1ccccc1S(=O)(=O)Nc1cnccc1C(=O)Nc1nc(-c2ccccc2)cs1`, 2.43 µM (active); under `Cc1ccc(-c2cc(C(=O)Nc3ccc(S(=O)(=O)O)cc3)c3ccccc3n2)cc1C`, 13.7 µM (active).
With `O=S(=O)(Nc1nccs1)c1ccc(Nc2nc(-c3ccc(-c4ccccc4)cc3)cs2)cc1`, the Potency is 1.93 µM (active).
Consider `O=C(Nc1nc(-c2ccccc2)cs1)c1ccncc1NS(=O)(=O)c1cccc(Cl)c1`, for which the Potency was 3.85 µM (active).
Take `Cc1ccc(S(=O)(=O)Nc2ncccc2C(=O)Nc2nc(-c3ccccc3)cs2)cc1`: the Potency was 3.43 µM (active).
Under `O=C(Nc1nc(-c2ccc(F)cc2)cs1)c1ccncc1NS(=O)(=O)c1ccccc1Cl` stands 3.06 µM (active).
For the molecule `Cc1cc(S(=O)(=O)Nc2cnccc2C(=O)Nc2nc(-c3ccccc3)cs2)c(C)o1`, the Potency was 3.43 µM (active).
Take `CCc1ccc(S(=O)(=O)Nc2cnccc2C(=O)Nc2nc(-c3ccccc3)cs2)cc1`: the Potency is 1.72 µM (active).
With `CCCOC1CCC(C(=O)Nc2ccc([S+](=O)([O-])Nc3nccs3)cc2)CC1` (stereo unspecified), the Potency entry was “inactive”.
With `O=C1CCCc2cc(S(=O)(=O)Nc3cnccc3C(=O)Nc3nc(-c4ccccc4)cs3)ccc2N1`, the Potency is 7.69 µM (active).
With `Cc1ccc(S(=O)(=O)Nc2cnccc2C(=O)Nc2nc(-c3cc(Br)cs3)cs2)cc1`, the Potency is 2.17 µM (active).
Turning to `Cc1ccc(S(=O)(=O)Nc2cnccc2C(=O)Nc2cccc3ccccc23)cc1`, the Potency is 7.69 µM (active).
Under `O=C(Nc1nc(-c2ccccc2)cs1)c1ccncc1NS(=O)(=O)c1c(F)cc(F)cc1F` stands 3.43 µM (active); under `O=C(Nc1nc(-c2ccc(F)cc2)cs1)c1ccncc1NS(=O)(=O)c1ccc(F)cc1`, 4.85 µM (active); under `O=C(Nc1ccc(S(=O)(=O)Nc2ncc(-c3ccccc3)s2)cc1)c1ccc2ccccc2c1`, 3.06 µM (active).
`Cc1ccc(S(=O)(=O)Nc2cnccc2C(=O)Nc2nc(-c3cccc(Cl)c3)cs2)cc1`: the Potency was 2.17 µM (active).
As for `Cc1ccc(S(=O)(=O)Nc2cnccc2C(=O)Nc2ccc3ccccc3c2)cc1`, the Potency is 6.11 µM (active).
With `Cc1ccc(S(=O)(=O)Nc2cnccc2C(=O)Nc2nc(-c3cnn(C)c3)cs2)cc1`, the Potency is 8.63 µM (active).
`Cc1ccc(S(=O)(=O)Nc2cnccc2C(=O)Nc2nc(-c3ccccc3Cl)cs2)cc1`: the Potency was 1.72 µM (active).
For `O=C(Nc1nc(-c2ccccc2)cs1)c1ccncc1NS(=O)(=O)c1ccc(-c2ccccc2)cc1`, the Potency is 1.53 µM (active).
Turning to `N#Cc1ccccc1S(=O)(=O)Nc1cnccc1C(=O)Nc1nc(-c2ccccc2)cs1`, the Potency is 7.69 µM (active).
`Cc1ccc(S(=O)(=O)Nc2cnccc2C(=O)Nc2ccc(C#N)cc2)cc1`: the Potency is 21.7 µM (active).
Regarding `Cc1ccc(S(=O)(=O)Nc2cnccc2C(=O)Nc2nc(-c3cccnc3)cs2)cc1`, the Potency is 13.7 µM (active).
For `Cc1ccc(S(=O)(=O)Nc2cnccc2C(=O)Nc2nc(-c3ccc(Oc4ccccc4)cc3)cs2)cc1` the value was 2.17 µM (active); for `Cc1ccc(-c2csc(NC(=O)c3ccncc3NS(=O)(=O)c3ccc(C)cc3)n2)cc1`, 1.22 µM (active).
